In PubChem BioAssay (NCI):
Values joined by “and” are separate entries in the source; they are usually repeats but may differ in a detail not shown here. Equal entries are not always repeated. The panel holds about 83,000 compounds, 20% with a hit somewhere; the sample as a whole holds those more often.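 Single-concentration screen, 48 h exposure, 96-well plates. Endpoint: percent growth. Below 10 = active.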 Active and inactive are the calls of the source.

Assays:
Assay in all cases: NCI-60 one-dose screen, 48 h (100 = growth as untreated, 0 = no growth, -100 = all killed)
HCT-15 colon = conditions: 10 µM
HT29 colon = conditions: 10 µM
SNB-19 CNS = conditions: 10 µM
U251 CNS = conditions: 10 µM unless noted
PC-3 prostate = conditions: 10 µM
SK-MEL-5 melanoma = conditions: 10 µM unless noted
UACC-62 melanoma = conditions: 10 µM
LOX IMVI melanoma = conditions: 10 µM unless noted
SK-MEL-28 melanoma = conditions: 10 µM
SK-MEL-2 melanoma = conditions: 10 µM
SN12C renal = conditions: 10 µM
UO-31 renal = conditions: 10 µM
TK-10 renal = conditions: 10 µM
ACHN renal = conditions: 10 µM
CAKI-1 renal = conditions: 10 µM
A498 renal = conditions: 10 µM
CCRF-CEM leukemia = conditions: 10 µM
MOLT-4 leukemia = conditions: 10 µM
SNB-75 CNS = conditions: 10 µM
EKVX NSCLC = conditions: 10 µM

SMILES | growth (HCT-15 colon) | growth (HT29 colon) | growth (SNB-19 CNS) | growth (U251 CNS) | growth (PC-3 prostate) | growth (SK-MEL-5 melanoma) | growth (UACC-62 melanoma) | growth (LOX IMVI melanoma) | growth (SK-MEL-28 melanoma) | growth (SK-MEL-2 melanoma) | growth (SN12C renal) | growth (UO-31 renal) | growth (TK-10 renal) | growth (ACHN renal) | growth (CAKI-1 renal) | growth (A498 renal) | growth (CCRF-CEM leukemia) | growth (MOLT-4 leukemia) | growth (SNB-75 CNS) | growth (EKVX NSCLC)
O=C1NC(=O)c2cc([N+](=O)[O-])ccc21 | 107% (inactive) | 109% (inactive) | 109% (inactive) | 109% (inactive) | 101% (inactive) | 104% (inactive) | 102% (inactive) | 104% (inactive) | 120% (inactive) | 107% (inactive) | 101% (inactive) | 85.5% (inactive) | 99.3% (inactive) | 103% (inactive) | 86.4% (inactive) | 99.2% (inactive) | 45.3% (inactive) | 96.9% (inactive) | – | –
NC1=C(Cl)C(=O)c2ccccc2C1=O | – | 58.8% (inactive) | 72.1% (inactive) | 50.5% (inactive) | 53% (inactive) | -80.8% (active) | -41.4% (active) | 19.2% (inactive) | 105% (inactive) | 51.9% (inactive) | 62.5% (inactive) | 84.3% (inactive) | 120% (inactive) | 76.8% (inactive) | 89.5% (inactive) | – | 46% (inactive) | 56.1% (inactive) | -0.135% (active) | 107% (inactive)
CC(=O)OCC(OC(C)=O)C(OC(C)=O)C(OC(C)=O)C(OC(C)=O)C(/C=N/Nc1ccccc1)=N/Nc1ccccc1 (stereo unspecified) | 59.5% (inactive) | 56.1% (inactive) | 88.9% (inactive) | 72.5% (inactive) | 55.9% (inactive) | 91.9% (inactive) | – | 36.8% (inactive) | 101% (inactive) | 84.3% (inactive) | 78.7% (inactive) | 48.6% (inactive) | 91.2% (inactive) | 56.2% (inactive) | 72.6% (inactive) | – | 17.5% (inactive) | 30.6% (inactive) | 87.4% (inactive) | –
O=C1C=C(O)c2ccccc2C1=O.[Ag] | – | 81.9% (inactive) | 102% (inactive) | – | 78.7% (inactive) | – | 108% (inactive) | – | 92.3% (inactive) | – | 103% (inactive) | 82.9% (inactive) | 157% (inactive) | 95.2% (inactive) | 94.4% (inactive) | – | 101% (inactive) | 105% (inactive) | 87.9% (inactive) | –
NC(=O)SCC(=O)NNc1ccccc1 | – | 103% (inactive) | 108% (inactive) | 87.8% (inactive) | 85.7% (inactive) | 103% (inactive) | 70.9% (inactive) | 67.1% (inactive) | 106% (inactive) | 87.5% (inactive) | 94.9% (inactive) | 78.9% (inactive) | 95.5% (inactive) | 81.1% (inactive) | 92.8% (inactive) | – | 90.4% (inactive) | 111% (inactive) | 92.5% (inactive) | –
COc1ccc(CC(=O)c2ccc(O)cc2O)cc1 | – | 112% (inactive) | 121% (inactive) | 116% (inactive) | 109% (inactive) | 103% (inactive) | 120% (inactive) | 108% (inactive) | 139% (inactive) | – | 123% (inactive) | 98.5% (inactive) | 122% (inactive) | 118% (inactive) | – | 128% (inactive) | 104% (inactive) | – | 111% (inactive) | –
CCN(CC)c1ccc(NC(C(=O)c2ccccc2)c2ccccc2)cc1 (stereo unspecified) | – | 12.4% (inactive) | 36.6% (inactive) | -17.5% (active) | 83.7% (inactive) | 78.8% (inactive) | 28.3% (inactive) | -43.4% (active) | 16.9% (inactive) | 78.4% (inactive) | 1.65% (active) | -24.8% (active) | 41% (inactive) | -34.6% (active) | 17.8% (inactive) | – | 10.3% (inactive) | 12.8% (inactive) | 81.7% (inactive) | –
NNc1c2ccccc2nc2ccccc12 | – | 34.5% (inactive) | 56.9% (inactive) | 48% (inactive) | 50.7% (inactive) | 22% (inactive) | 45.2% (inactive) | 58.7% (inactive) | 76.7% (inactive) | – | 52.2% (inactive) | 61.4% (inactive) | 45.4% (inactive) | 46.7% (inactive) | – | – | 37.7% (inactive) | 29% (inactive) | 55% (inactive) | –
CC[N+](CC)=c1ccc2nc3c(cc(N)c4ccccc43)oc-2c1 | – | 5.58% (active) | -64.3% (active) | -76.1% (active) | -48.8% (active) | – | -79.9% (active) | -58.7% (active) | -61.8% (active) | -75.1% (active) | -40.8% (active) | -56.7% (active) | -74.2% (active) | -77.6% (active) | -79% (active) | -76.4% (active) | 19.8% (inactive) | -44.4% (active) | -73.4% (active) | –
COC(=O)C1C(O)C(C)C(O)C(C)C=C(C)C2=C3C(=C(C)C(=O)c4c(O)c(c(C)c(OC(C)=O)c43)NC(=O)C(C)=C/C=C\C(C)C(O)C(C)C1O)OCO2 (stereo unspecified) | – | 114% (inactive) | 109% (inactive) | 110% (inactive) | – | 110% (inactive) | 103% (inactive) | 102% (inactive) | 118% (inactive) | 26.5% (inactive) | 99.8% (inactive) | 89.3% (inactive) | 118% (inactive) | 104% (inactive) | 133% (inactive) | – | 103% (inactive) | 153% (inactive) | 90% (inactive) | –
CC(C)(C)CC(C)(C)c1ccc(OCCO)cc1 | – | 99.3% (inactive) | 106% (inactive) | 104% (inactive) | 117% (inactive) | 119% (inactive) | 106% (inactive) | 99.1% (inactive) | 141% (inactive) | – | 103% (inactive) | 88.2% (inactive) | 78.2% (inactive) | 117% (inactive) | 115% (inactive) | – | 106% (inactive) | 85.4% (inactive) | 101% (inactive) | 122% (inactive)
CCCCCCCCCCSC(=N)N | – | -27.7% (active) | 66.8% (inactive) | 5.37% (active) | 59% (inactive) | 50.7% (inactive) | -35% (active) | 47.8% (inactive) | 89.3% (inactive) | 61.9% (inactive) | 60.9% (inactive) | 53.4% (inactive) | 60% (inactive) | 50.1% (inactive) | 46.4% (inactive) | – | 51.3% (inactive) | 15.2% (inactive) | 80.7% (inactive) | –
CN(C)C(=S)SC(=S)N(C)C | – | 82.2% (inactive) and 59.8% (inactive) | 98.7% (inactive) and 109% (inactive) | 96.1% (inactive) and 97.1% (inactive) | 93.1% (inactive) and 89.6% (inactive) | 92.9% (inactive) and 99% (inactive) | 92.1% (inactive) and 103% (inactive) | 99.8% (inactive) and 90.9% (inactive) | 105% (inactive) and 104% (inactive) | 107% (inactive) and 93.2% (inactive) | 101% (inactive) and 103% (inactive) | 91.2% (inactive) and 79.1% (inactive) | 113% (inactive) and 112% (inactive) | 101% (inactive) and 107% (inactive) | 104% (inactive) and 103% (inactive) | 94.7% (inactive) | 80.6% (inactive) and 71.3% (inactive) | 92.4% (inactive) and 85% (inactive) | 97.2% (inactive) and 89.7% (inactive) | –
OC(CN1CCCC2CCCCC21)c1cc2ccccc2c2ccccc12 (stereo unspecified) | – | 1.91% (active) | 43.6% (inactive) | 28.2% (inactive) | 38.5% (inactive) | -84.6% (active) | – | -19.9% (active) | 49.4% (inactive) | 42.8% (inactive) | 49.7% (inactive) | 35.6% (inactive) | 52.6% (inactive) | 29.1% (inactive) | 41.2% (inactive) | – | 68.2% (inactive) | -1.89% (active) | 12.5% (inactive) | –
